# Reference: the supplement of paper PMC6089552
# Hit rate of the full screen: of about 3,200 compounds, about 300 (9.4%) showed activity. Shown is part of a subset that was picked to be rich in actives.
# System: A673/TR/shEF
# Assay: cell viability (LOESS-normalised, relative to median of negative controls) (log2 ratio); higher = more viable cells (less compound effect), active = hit call of the paper (over 3 MAD below the median)
# Conditions: treatment time: 72 h
# Method in brief: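 A673/TR/shEF Ewing sarcoma cells were plated at 1,500 per well in 384-well plates and cultured with or without doxycycline, added 24 h before compounds, to induce EWS-FLI1 shRNA knockdown. Library compounds at two or more concentrations, alongside DMSO controls, were applied for three days. Cell viability was measured by CellTiter-Glo luminescence on an Envision reader. Readings were LOESS-corrected per plate, divided by the median of negative controls and log2-transformed, and hits were wells lying at least three median absolute deviations from the median of all screened wells.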
# [1] = 0.25 µM, library screen: screen1, EWS-FLI1 expression: high (no doxycycline)
# [2] = 0.25 µM, library screen: screen1, EWS-FLI1 expression: low (doxycycline-induced shRNA knockdown)
# [3] = 2.5 µM, library screen: screen1, EWS-FLI1 expression: high (no doxycycline)
# [4] = 2.5 µM, library screen: screen1, EWS-FLI1 expression: low (doxycycline-induced shRNA knockdown)
# [5] = 0.103 µM, library screen: screen3, EWS-FLI1 expression: high (no doxycycline)
# [6] = 0.103 µM, library screen: screen3, EWS-FLI1 expression: low (doxycycline-induced shRNA knockdown)
# [7] = 0.308 µM, library screen: screen3, EWS-FLI1 expression: high (no doxycycline)
# [8] = 0.308 µM, library screen: screen3, EWS-FLI1 expression: low (doxycycline-induced shRNA knockdown)
# [9] = 0.926 µM, library screen: screen3, EWS-FLI1 expression: high (no doxycycline)
# [10] = 0.926 µM, library screen: screen3, EWS-FLI1 expression: low (doxycycline-induced shRNA knockdown)
# [11] = 2.8 µM, library screen: screen3, EWS-FLI1 expression: high (no doxycycline)
# [12] = 2.8 µM, library screen: screen3, EWS-FLI1 expression: low (doxycycline-induced shRNA knockdown)
# [13] = 8.3 µM, library screen: screen3, EWS-FLI1 expression: high (no doxycycline)
# [14] = 8.3 µM, library screen: screen3, EWS-FLI1 expression: low (doxycycline-induced shRNA knockdown)
# [15] = 25 µM, library screen: screen3, EWS-FLI1 expression: high (no doxycycline)
# [16] = 25 µM, library screen: screen3, EWS-FLI1 expression: low (doxycycline-induced shRNA knockdown)
# [17] = 0.25 µM, library screen: screen2, EWS-FLI1 expression: high (no doxycycline)
# [18] = 0.25 µM, library screen: screen2, EWS-FLI1 expression: low (doxycycline-induced shRNA knockdown)
# [19] = 2.5 µM, library screen: screen2, EWS-FLI1 expression: high (no doxycycline)
# [20] = 2.5 µM, library screen: screen2, EWS-FLI1 expression: low (doxycycline-induced shRNA knockdown)
# [21] = 0.025 µM, library screen: screen1, EWS-FLI1 expression: high (no doxycycline)
# [22] = 0.025 µM, library screen: screen1, EWS-FLI1 expression: low (doxycycline-induced shRNA knockdown)
# [23] = 25 µM, library screen: screen1, EWS-FLI1 expression: high (no doxycycline)
# [24] = 25 µM, library screen: screen1, EWS-FLI1 expression: low (doxycycline-induced shRNA knockdown)
smiles,measurement,setting,value
COc1ccccc1/C=C1\SC(=S)N(C2CCS(=O)(=O)C2)C1=O (stereo not drawn),cell viability (log2),[1],0.0633 (inactive)
same,cell viability (log2),[2],0.0907 (inactive)
same,cell viability (log2),[3],0.0733 (inactive)
same,cell viability (log2),[4],0.0539 (inactive)
COc1ccc(OC)c(CN2CCN(Cc3cccnc3)CC2)c1,cell viability (log2),[1],0.114 (inactive)
same,cell viability (log2),[2],0.038 (inactive)
same,cell viability (log2),[3],0.0976 (inactive)
same,cell viability (log2),[4],-0.0472 (inactive)
N/C(=N/c1nc2ccccc2o1)NC(=O)Nc1ccccc1,cell viability (log2),[1],0.05 (inactive)
same,cell viability (log2),[2],0.11 (inactive)
same,cell viability (log2),[3],0.0784 (inactive)
same,cell viability (log2),[4],0.171 (inactive)
NCC1COc2ccccc2O1 (stereo not drawn),cell viability (log2),[1],0.104 (inactive)
same,cell viability (log2),[2],-0.0116 (inactive)
same,cell viability (log2),[3],0.0686 (inactive)
same,cell viability (log2),[4],0.0513 (inactive)
COc1cccc(C=CC(=O)O)c1C(C)C,cell viability (log2),[1],0.0613 (inactive)
same,cell viability (log2),[2],0.0863 (inactive)
same,cell viability (log2),[3],0.0736 (inactive)
same,cell viability (log2),[4],0.0985 (inactive)
CCC(=O)OC1[C@@H]2CC3=C4CC(=O)O[C@@H](c5ccoc5)[C@]4(C)CCC3[C@@](C)(C2=O)[C@@H](CC(=O)OC)C1(C)C (stereo partly drawn),cell viability (log2),[1],0.0873 (inactive)
same,cell viability (log2),[2],-0.00184 (inactive)
same,cell viability (log2),[3],0.0649 (inactive)
same,cell viability (log2),[4],0.122 (inactive)
NCCC(=O)N[C@@H](Cc1cnc[nH]1)C(=O)O,cell viability (log2),[1],0.026 (inactive)
same,cell viability (log2),[2],0.0201 (inactive)
same,cell viability (log2),[3],0.0679 (inactive)
same,cell viability (log2),[4],0.084 (inactive)
O=C(O)C[C@H](O)C[C@H](O)/C=C/c1c(C2CC2)nc2ccccc2c1-c1ccc(F)cc1,cell viability (log2),[5],0.0626 (inactive)
same,cell viability (log2),[6],-0.0656 (inactive)
same,cell viability (log2),[7],-0.114 (inactive)
same,cell viability (log2),[8],-0.0155 (inactive)
same,cell viability (log2),[9],-0.533 (active)
same,cell viability (log2),[10],-0.345 (active)
same,cell viability (log2),[11],-1.53 (active)
same,cell viability (log2),[12],-0.986 (active)
same,cell viability (log2),[13],-2.09 (active)
same,cell viability (log2),[14],-1.25 (active)
same,cell viability (log2),[15],-3.51 (active)
same,cell viability (log2),[16],-3.56 (active)
CC(C)n1c(/C=C/C(O)CC(O)CC(=O)O)c(-c2ccc(F)cc2)c2ccccc21 (stereo not drawn),cell viability (log2),[5],0.107 (inactive)
same,cell viability (log2),[6],0.0332 (inactive)
same,cell viability (log2),[7],0.201 (inactive)
same,cell viability (log2),[8],0.108 (inactive)
same,cell viability (log2),[9],0.169 (inactive)
same,cell viability (log2),[10],0.0801 (inactive)
same,cell viability (log2),[11],0.0218 (inactive)
same,cell viability (log2),[12],-0.0661 (inactive)
same,cell viability (log2),[13],-0.668 (active)
same,cell viability (log2),[14],-0.538 (active)
same,cell viability (log2),[15],-2.7 (active)
same,cell viability (log2),[16],-1.87 (active)
CC(C)c1c(C(=O)Nc2ccccc2)c(-c2ccccc2)c(-c2ccc(F)cc2)n1CC[C@@H](O)C[C@@H](O)CC(=O)O,cell viability (log2),[1],0.091 (inactive)
same,cell viability (log2),[2],0.0242 (inactive)
same,cell viability (log2),[3],0.147 (inactive)
same,cell viability (log2),[4],-0.0132 (inactive)
O=C1O[C@H]([C@@H](O)CO)C([O-])=C1[O-].[Ca+2],cell viability (log2),[1],0.0808 (inactive)
same,cell viability (log2),[2],0.0736 (inactive)
same,cell viability (log2),[3],0.131 (inactive)
same,cell viability (log2),[4],0.127 (inactive)
CC1=C(C(=O)Nc2ccccc2Cl)C(c2ccccc2Cl)NC(=S)N1 (stereo not drawn),cell viability (log2),[1],0.0969 (inactive)
same,cell viability (log2),[2],0.0233 (inactive)
same,cell viability (log2),[3],0.106 (inactive)
same,cell viability (log2),[4],0.0823 (inactive)
CCc1c(C)c(C#N)c2nc3ccccc3n2c1-n1ccnc1C,cell viability (log2),[1],0.109 (inactive)
same,cell viability (log2),[2],0.0379 (inactive)
same,cell viability (log2),[3],0.104 (inactive)
same,cell viability (log2),[4],0.136 (inactive)
CC(=O)Oc1ccc2c(c1)CC[C@@H]1[C@@H]2CC[C@]2(C)[C@@H](O)CC[C@@H]12,cell viability (log2),[1],0.103 (inactive)
same,cell viability (log2),[2],-0.00729 (inactive)
same,cell viability (log2),[3],0.0771 (inactive)
same,cell viability (log2),[4],0.0723 (inactive)
COc1c(O)cc(O)c2c(=O)c(-c3ccc(O)cc3)coc12,cell viability (log2),[1],0.0728 (inactive)
same,cell viability (log2),[2],0.0747 (inactive)
same,cell viability (log2),[3],0.145 (inactive)
same,cell viability (log2),[4],0.165 (inactive)
COc1c/c(=C2\C=c3ccccc3=N2)[nH]/c1=C\c1[nH]c(C)cc1C,cell viability (log2),[5],-0.00852 (inactive)
same,cell viability (log2),[6],-0.0389 (inactive)
same,cell viability (log2),[7],-0.218 (active)
same,cell viability (log2),[8],-0.107 (active)
same,cell viability (log2),[9],-0.709 (active)
same,cell viability (log2),[10],-0.236 (active)
same,cell viability (log2),[11],-2.64 (active)
same,cell viability (log2),[12],-1.14 (active)
same,cell viability (log2),[13],-3.15 (active)
same,cell viability (log2),[14],-1.55 (active)
same,cell viability (log2),[15],-4.31 (active)
same,cell viability (log2),[16],-2.5 (active)
COc1nc(N/N=C/c2ccccc2F)nc(N2CCCCC2)n1,cell viability (log2),[1],0.0265 (inactive)
same,cell viability (log2),[2],0.00454 (inactive)
same,cell viability (log2),[3],0.104 (inactive)
same,cell viability (log2),[4],-0.0151 (inactive)
NC(Cc1ccc(F)cc1)C(=O)O (stereo not drawn),cell viability (log2),"0.025 µM, library screen: screen2, EWS-FLI1 expression: high (no doxycycline)",0.118 (inactive)
same,cell viability (log2),"0.025 µM, library screen: screen2, EWS-FLI1 expression: low (doxycycline-induced shRNA knockdown)",0.0851 (inactive)
same,cell viability (log2),[1],0.119 (inactive)
same,cell viability (log2),[2],0.172 (inactive)
same,cell viability (log2),[17],0.158 (inactive)
same,cell viability (log2),[18],0.0689 (inactive)
same,cell viability (log2),[3],0.144 (inactive)
same,cell viability (log2),[4],0.0179 (inactive)
same,cell viability (log2),[19],0.2 (inactive)
same,cell viability (log2),[20],0.0773 (inactive)
same,cell viability (log2),"25 µM, library screen: screen2, EWS-FLI1 expression: high (no doxycycline)",0.0209 (inactive)
same,cell viability (log2),"25 µM, library screen: screen2, EWS-FLI1 expression: low (doxycycline-induced shRNA knockdown)",0.0999 (inactive)
CSCCC(NC=O)C(=O)NC(C)C(=O)O (stereo not drawn),cell viability (log2),[1],0.11 (inactive)
same,cell viability (log2),[2],0.0779 (inactive)
same,cell viability (log2),[3],0.177 (inactive)
same,cell viability (log2),[4],0.154 (inactive)
O=C1c2ccc(O)c(O)c2C(=O)c2c(O)ccc(O)c21,cell viability (log2),[1],0.0226 (inactive)
same,cell viability (log2),[2],0.0878 (inactive)
same,cell viability (log2),[3],0.117 (inactive)
same,cell viability (log2),[4],-0.00838 (inactive)
O=C1c2cccc(O)c2C(=O)c2c(O)cccc21,cell viability (log2),[1],0.127 (inactive)
same,cell viability (log2),[2],0.109 (inactive)
same,cell viability (log2),[3],0.149 (inactive)
same,cell viability (log2),[4],0.271 (inactive)
O=C1c2c(O)ccc(O)c2C(=O)c2c(NCCNCCO)ccc(NCCNCCO)c21,cell viability (log2),[5],-0.962 (active)
same,cell viability (log2),[6],-0.246 (active)
same,cell viability (log2),[1],-1.93 (active)
same,cell viability (log2),[2],-0.576 (active)
same,cell viability (log2),[17],-2.25 (active)
same,cell viability (log2),[18],-0.221 (active)
same,cell viability (log2),[7],-1.25 (active)
same,cell viability (log2),[8],-0.351 (active)
same,cell viability (log2),[9],-1.51 (active)
same,cell viability (log2),[10],-0.325 (active)
same,cell viability (log2),[3],-4.22 (active)
same,cell viability (log2),[4],-3.67 (active)
same,cell viability (log2),[19],-2.87 (active)
same,cell viability (log2),[20],-0.985 (active)
same,cell viability (log2),[11],-2.02 (active)
same,cell viability (log2),[12],-0.758 (active)
same,cell viability (log2),[13],-3.96 (active)
same,cell viability (log2),[14],-3.09 (active)
same,cell viability (log2),[15],-4.26 (active)
same,cell viability (log2),[16],-4.25 (active)
NC(N)=NCCC[C@H](N[C@H](CCC(=O)O)C(=O)O)C(=O)O,cell viability (log2),[1],0.0848 (inactive)
same,cell viability (log2),[2],0.0238 (inactive)
same,cell viability (log2),[3],0.123 (inactive)
same,cell viability (log2),[4],0.0291 (inactive)
C/C(=C\C(=O)Nc1ccccc1C(=O)O)c1ccc2ccccc2c1,cell viability (log2),[5],0.0459 (inactive)
same,cell viability (log2),[6],0.0279 (inactive)
same,cell viability (log2),[7],-0.00745 (inactive)
same,cell viability (log2),[8],-0.00325 (inactive)
same,cell viability (log2),[9],-0.0219 (inactive)
same,cell viability (log2),[10],0.0436 (inactive)
same,cell viability (log2),[11],0.00499 (inactive)
same,cell viability (log2),[12],-1.3e-05 (inactive)
same,cell viability (log2),[13],-0.0171 (inactive)
same,cell viability (log2),[14],0.0177 (inactive)
same,cell viability (log2),[15],0.0665 (inactive)
same,cell viability (log2),[16],0.0416 (inactive)
C=CC(=O)c1ccc2ccccc2c1,cell viability (log2),[21],0.279
same,cell viability (log2),[22],0.0903 (inactive)
same,cell viability (log2),[1],0.286
same,cell viability (log2),[2],0.00371 (inactive)
same,cell viability (log2),[3],-0.264 (active)
same,cell viability (log2),[4],0.198 (inactive)
same,cell viability (log2),[23],-0.287 (active)
same,cell viability (log2),[24],-0.0301 (inactive)
O=P(O)(O)C(O)c1ccc2ccccc2c1 (stereo not drawn),cell viability (log2),[21],0.0997 (inactive)
same,cell viability (log2),[22],0.0649 (inactive)
same,cell viability (log2),[1],0.143 (inactive)
same,cell viability (log2),[2],-0.0248 (inactive)
same,cell viability (log2),[3],0.0554 (inactive)
same,cell viability (log2),[4],0.0311 (inactive)
same,cell viability (log2),[23],0.0292 (inactive)
same,cell viability (log2),[24],0.0551 (inactive)
